# Assay results taken from PubChem BioAssay (EPA / NIEHS).
# Where “and” joins values, the source holds several entries; their conditions need not be identical. Equal values may be shown once. Results filed as inconclusive are left out. A structure can be active in one record and inactive in another. Calls of active or inactive are those of the source. How the source made its calls: active means hit-call score of the fitted dose curve at least 0.9, where 1 is the maximum; inconclusive means response in the unintended direction; inactive means score below 0.9.
# Experiments:
# [1] = target: rat Monoamine Oxidase, MAO-B, Peripheral (MAOBP), Maob (gene 25750) (UniProt P19643); test: NVS_ENZ_rMAOBP: NovaScreen (NVS) Enzymatic Assay for rat Monoamine Oxidase, MAO-B, Peripheral (MAOBP) (AID 2283242)
# Protocol: NVS_ENZ_rMAOBP is a biochemical, single-readout assay that uses extracted gene-proteins from Rat brain in a tissue-based cell-free assay. Measurements were taken 1.17 hours after chemical dosing in a 96-well plate.NVS_ENZ_rMAOBP is one of one assay component(s) measured or calculated from the NVS_ENZ_rMAOBP assay. It is designed to make measurements of enzyme activity, a form of enzyme reporter, as detected with scintillation counting signals by Lysate-based radiodetection technology.Data from the assay component NVS_ENZ_rMAOBP was analyzed into 1 assay endpoint. This assay endpoint, NVS_ENZ_rMAOBP, was analyzed in the positive analysis fitting direction relative to DMSO as the negative control and baseline of activity. Using a type of enzyme reporter, loss-of-signal activity can be used to understand changes in the enzymatic activity as they relate to the gene Maob. Furthermore, this assay endpoint can be referred to as a primary readout, because this assay has produced multiple assay endpoints where this one serves a enzymatic activity function. To generalize the intended target to other relatable targets, this assay endpoint is annotated to the oxidoreductase intended target family, where the subfamily is monoamine oxidase.
# Binding assays used specific radioligands (tritiated, iodinated) with non-radioactive competitive displacement ligands in agonist or antagonist protocols (as indicated) and various reference compounds and inhibitors to titrate specific binding to receptors and transporters. Most enzyme assays (CYPs, kinases, phosphatases, proteases, HDACs) used recombinant protein and specific substrates (fluorescence mostly, some colorimetric and radioactive) and inhibitors, followed by a biochemical separation of substrate and product. All assays for the biochemical HTS were initially run in duplicate at a single concentration (10 uM for CYP450 assays and 25 uM for all others). Assay-chemical combinations meeting a pre-defined threshold (e.g., 30% inhibition and other criteria defined below) were then run in singleton concentration-response format with maximum concentration of 20 uM for CYPs and 50 uM for all others. Each assay was run with positive and negative controls, and concurrent controls on every plate. The follow-up (secondary) screen tested active chemical-pairs in concentration series, as well as a few additional assays not tested in the primary screen, some selected negative inactives, and several cases re-run in the concentration series for confirmatory purposes.
# [2] = target: human Adenosine A1 Receptor (AdoRA1), ADORA1 (gene 134) (UniProt P30542); test: NVS_GPCR_hAdoRA1: NovaScreen (NVS) G Protein-Coupled Receptor Assay for human Adenosine A1 Receptor (AdoRA1) (AID 2283254)
# Method in brief: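 Hum. cortical membranes + radioligand, cmpd 1 h; filtration, scintillation count. Readout = decrease vs DMSO. Primary 25 uM dup; hits → conc. series.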
# [3] = target: Adenosine receptor A1 (Bos taurus) (UniProt P28190); test: NVS_GPCR_bAdoR_NonSelective: NovaScreen (NVS) G Protein-Coupled Receptor Assay for bovine Adenosine Receptor (AdoR), Non-selective Binding (AID 2283244)
# Method in brief: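 Cell-free binding with membranes from bovine striatum: radioligand displaced by test chemical, read after 1 h by filtration and scintillation. Single-point 25 uM duplicate primary, 50 uM top concentration in follow-up curves, DMSO baseline.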
# [4] = target: human Adenosine A2a Receptor (AdoRA2a), ADORA2A (gene 135) (UniProt P29274); test: NVS_GPCR_hAdoRA2a: NovaScreen (NVS) G Protein-Coupled Receptor Assay for human Adenosine A2a Receptor (AdoRA2a) (AID 2283256)
# Method in brief: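 Compounds screened in duplicate at 25 uM, with actives followed up in concentration series, for displacement of a radioligand from HEK293-derived receptor protein. Bound counts read by filter scintillation at 1.5 hours, DMSO as baseline.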
# [5] = test system: bovine Histamine 1 Receptor (H1), gene 281231; test: NVS_GPCR_bH1: NovaScreen (NVS) G Protein-Coupled Receptor Assay for bovine Histamine 1 Receptor (H1) (AID 2283246)
# Method in brief: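 Hits from a 25 uM duplicate primary screen were retested in concentration series (top 50 uM); binding measured as scintillation-counted displacement of radioligand from bovine cerebellar membranes after 1 h, normalised to DMSO.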
# [6] = test system: guinea pig Muscarinic, Peripheral (Mperiperal) Receptor, Non-selective Binding, gene 100379235; test: NVS_GPCR_gMPeripheral_NonSelective: NovaScreen (NVS) G Protein-Coupled Receptor Assay for guinea pig Muscarinic, Peripheral (Mperiperal) Receptor, Non-selective Binding (AID 2283250)
# Method in brief: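 Screened in duplicate at 25 uM, hits retested in concentration series to 50 uM max, using bladder membrane radioligand displacement from guinea pig. Filtration and scintillation counting 1 h post-dose, fitted relative to DMSO.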
# [7] = target: guinea pig Opioid, Kappa 1 Receptor (OpiateK), OPRK1 (gene 100135587) (UniProt P41144); test: NVS_GPCR_gOpiateK: NovaScreen (NVS) G Protein-Coupled Receptor Assay for guinea pig Opioid, Kappa 1 Receptor (OpiateK) (AID 2283252);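 further: radioligand displacement from kappa opioid receptor in guinea pig cerebellar membranes; active means reduced radioligand binding relative to DMSO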
# Method in brief: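 Cell-free tissue prep: guinea pig cerebellar membranes, radioligand displacement, 2 h incubation. Readout: filtration plus scintillation counting. Primary single-point 25 uM duplicate; actives retested in concentration series; DMSO negative control.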
# [8] = target: human Serotonin, 5-Hydroxytryptamine Receptor 7 (5HT7), HTR7 (gene 3363) (UniProt P34969); test: NVS_GPCR_h5HT7: NovaScreen (NVS) G Protein-Coupled Receptor Assay for human Serotonin, 5-Hydroxytryptamine Receptor 7 (5HT7) (AID 2283255);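 further: hits reduce specific radioligand binding relative to DMSO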
# Method in brief: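 Filter-bound radioactivity counted after 1 h, with loss of specific radioligand binding fitted against DMSO. Membrane protein came from CHO cells expressing human 5HT7. Chemicals were tested first at 25 uM in duplicate, then in concentration series if active.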
# [9] = target: human Adrenergic, Beta 1 Receptor (Adrb1), ADRB1 (gene 153) (UniProt P08588); test: NVS_GPCR_hAdrb1: NovaScreen (NVS) G Protein-Coupled Receptor Assay for human Adrenergic, Beta 1 Receptor (Adrb1) (AID 2283258)
# Method in brief: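 Membranes/protein extracted from human neuroepithelioma cells, radioligand competition binding read by filtration and scintillation 2 h post-dose. Single 25 uM duplicate screen, then concentration-response follow-up; DMSO as negative control.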
# [10] = target: bovine Dopamine Receptor (DR), Non-selective Binding, DRD1 (gene 281125) (UniProt Q95136); test: NVS_GPCR_bDR_NonSelective: NovaScreen (NVS) G Protein-Coupled Receptor Assay for bovine Dopamine Receptor (DR), Non-selective Binding (AID 2283241)
# Method in brief: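 Filter-based radioligand binding with bovine striatal membrane, incubated 1 h; DMSO as negative baseline. Initial duplicate single-point test at 25 uM preceded concentration series for actives.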
# [11] = target: human Adrenergic, Alpha 2A Receptor (Adra2A), ADRA2A (gene 150) (UniProt P08913); test: NVS_GPCR_hAdra2A: NovaScreen (NVS) G Protein-Coupled Receptor Assay for human Adrenergic, Alpha 2A Receptor (Adra2A) (AID 2283257)
# Method in brief: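 Displacement of a specific radioligand from HT29 membrane protein was counted by filter scintillation after 1 h. Compounds were screened in duplicate at 25 uM, and actives were retested in concentration series. Fitting was positive-direction against DMSO.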
# [12] = target: human Adrenergic, Alpha 2c Receptor (Adra2C), ADRA2C (gene 152) (UniProt P18825); test: NVS_GPCR_hAdra2C: NovaScreen (NVS) G Protein-Coupled Receptor Assay for human Adrenergic, Alpha 2c Receptor (Adra2C) (AID 2283259)
# Method in brief: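 Screened first in duplicate at 25 uM, with actives then run as concentration series. Membranes from Sf9 cells were exposed for 1 h, and displacement of radioligand was counted after filtration, using DMSO as baseline.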
# [13] = target: human Adrenergic, Beta 3 Receptor (Adrb3), ADRB3 (gene 155) (UniProt P13945); test: NVS_GPCR_hAdrb3: NovaScreen (NVS) G Protein-Coupled Receptor Assay for human Adrenergic, Beta 3 Receptor (Adrb3) (AID 2283262)
# Method in brief: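 A cell-free filter binding assay read by scintillation counting, with displacement of a specific radioligand measured after 1 hour. The receptor source was SK-N-MC extracts (cells pretreated with isoproterenol and 8-bromo-cAMP). Compounds were first tested at 25 uM in duplicate and then in concentration series.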
# [14] = target: guinea pig Leukotriene D4 Receptor (LTD4), CYSLTR1 (gene 100135514) (UniProt Q2NNR5); test: NVS_GPCR_gLTD4: NovaScreen (NVS) G Protein-Coupled Receptor Assay for guinea pig Leukotriene D4 Receptor (LTD4) (AID 2283248)
# Method in brief: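 Guinea pig lung membrane preparation; bound radioligand measured by filter scintillation after 1 h, loss of signal versus DMSO marking displacement. Compounds tested at 25 uM in duplicate, hits retested to max 50 uM.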
# [15] = test system: guinea pig Leukotriene B4 Receptor (LTB4), gene 100379538; test: NVS_GPCR_gLTB4: NovaScreen (NVS) G Protein-Coupled Receptor Assay for guinea pig Leukotriene B4 Receptor (LTB4) (AID 2283247)
# Method in brief: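 Membranes from guinea pig spleen incubated 2 h with radioligand and compound; bound counts measured by filtration and scintillation. Screened first at 25 uM in duplicate, then actives titrated to a 50 uM top concentration relative to DMSO.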
# [16] = target: Beta-2 adrenergic receptor (Homo sapiens) (UniProt P07550); test: NVS_GPCR_hAdrb2: NovaScreen (NVS) G Protein-Coupled Receptor Assay for human Adrenergic, Beta 2 Receptor (Adrb2) (AID 2283261)
# Method in brief: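 Compounds screened in duplicate at 25 uM, then actives in concentration series. Human beta-2 receptor from CHO material, cell-free; radioligand displacement after 1 h measured by filtration and scintillation against DMSO baseline.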
# [17] = target: human Serotonin, 5-Hydroxytryptamine Receptor 2A (5HT2A), HTR2A (gene 3356) (UniProt P28223); test: NVS_GPCR_h5HT2A: NovaScreen (NVS) G Protein-Coupled Receptor Assay for human Serotonin, 5-Hydroxytryptamine Receptor 2A (5HT2A) (AID 2283249)
# Method in brief: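 Radioligand displacement on human cortex tissue extract, counted by filtration and scintillation 1.5 h post-dosing. Initial single-concentration screen at 25 uM in duplicate, concentration series in follow-up; DMSO as baseline.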
# Sequence of human Serotonin, 5-Hydroxytryptamine Receptor 7 (5HT7), HTR7 (gene 3363) (P34969 whole entry, looked up): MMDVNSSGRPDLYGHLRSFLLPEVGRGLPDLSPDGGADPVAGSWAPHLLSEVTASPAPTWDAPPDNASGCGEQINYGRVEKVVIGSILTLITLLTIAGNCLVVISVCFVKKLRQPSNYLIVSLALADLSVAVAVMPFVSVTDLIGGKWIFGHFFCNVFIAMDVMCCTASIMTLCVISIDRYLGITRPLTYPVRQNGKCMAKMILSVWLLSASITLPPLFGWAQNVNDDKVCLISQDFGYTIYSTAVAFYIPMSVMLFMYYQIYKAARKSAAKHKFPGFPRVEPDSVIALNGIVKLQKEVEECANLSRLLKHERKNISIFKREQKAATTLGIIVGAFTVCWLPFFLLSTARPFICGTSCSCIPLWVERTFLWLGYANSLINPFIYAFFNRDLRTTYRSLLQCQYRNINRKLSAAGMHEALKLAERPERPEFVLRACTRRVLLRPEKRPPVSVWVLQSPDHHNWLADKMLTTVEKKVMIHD
# Sequence of human Adenosine A2a Receptor (AdoRA2a), ADORA2A (gene 135) (P29274 whole entry, looked up): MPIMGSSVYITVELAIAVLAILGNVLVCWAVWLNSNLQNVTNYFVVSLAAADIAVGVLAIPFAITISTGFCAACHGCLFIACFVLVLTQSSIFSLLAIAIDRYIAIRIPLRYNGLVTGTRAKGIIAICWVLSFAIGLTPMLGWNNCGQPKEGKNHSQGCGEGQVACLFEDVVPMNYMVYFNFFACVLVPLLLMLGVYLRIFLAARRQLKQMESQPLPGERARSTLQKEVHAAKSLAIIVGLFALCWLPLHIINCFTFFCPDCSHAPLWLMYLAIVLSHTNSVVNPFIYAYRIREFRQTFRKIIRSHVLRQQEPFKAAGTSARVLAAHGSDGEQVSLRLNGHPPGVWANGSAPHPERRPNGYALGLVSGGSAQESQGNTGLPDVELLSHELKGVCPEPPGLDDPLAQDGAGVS
# Sequence of human Adenosine A1 Receptor (AdoRA1), ADORA1 (gene 134) (P30542 whole entry, looked up): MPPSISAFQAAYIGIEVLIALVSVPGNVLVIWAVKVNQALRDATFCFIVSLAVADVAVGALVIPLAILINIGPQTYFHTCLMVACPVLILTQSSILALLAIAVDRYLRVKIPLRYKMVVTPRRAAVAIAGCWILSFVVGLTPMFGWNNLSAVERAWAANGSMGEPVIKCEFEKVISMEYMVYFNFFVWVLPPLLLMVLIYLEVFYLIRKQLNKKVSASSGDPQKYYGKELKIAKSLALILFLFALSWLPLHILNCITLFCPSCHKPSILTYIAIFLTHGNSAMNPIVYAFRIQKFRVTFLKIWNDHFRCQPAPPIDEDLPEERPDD
# Sequence of human Adrenergic, Alpha 2A Receptor (Adra2A), ADRA2A (gene 150) (P08913 whole entry, looked up): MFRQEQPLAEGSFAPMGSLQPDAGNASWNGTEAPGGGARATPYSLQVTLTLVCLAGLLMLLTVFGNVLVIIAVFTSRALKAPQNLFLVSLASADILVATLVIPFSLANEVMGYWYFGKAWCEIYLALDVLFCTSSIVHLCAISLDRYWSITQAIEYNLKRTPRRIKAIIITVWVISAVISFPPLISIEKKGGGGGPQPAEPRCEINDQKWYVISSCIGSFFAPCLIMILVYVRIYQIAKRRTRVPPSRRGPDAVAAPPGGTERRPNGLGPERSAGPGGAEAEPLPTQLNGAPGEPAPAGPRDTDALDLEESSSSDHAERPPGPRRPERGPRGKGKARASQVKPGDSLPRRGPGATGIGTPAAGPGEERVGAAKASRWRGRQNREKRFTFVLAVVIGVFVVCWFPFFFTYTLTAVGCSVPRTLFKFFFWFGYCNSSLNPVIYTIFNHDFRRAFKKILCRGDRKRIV
# Sequence of guinea pig Opioid, Kappa 1 Receptor (OpiateK), OPRK1 (gene 100135587) (P41144 whole entry, looked up): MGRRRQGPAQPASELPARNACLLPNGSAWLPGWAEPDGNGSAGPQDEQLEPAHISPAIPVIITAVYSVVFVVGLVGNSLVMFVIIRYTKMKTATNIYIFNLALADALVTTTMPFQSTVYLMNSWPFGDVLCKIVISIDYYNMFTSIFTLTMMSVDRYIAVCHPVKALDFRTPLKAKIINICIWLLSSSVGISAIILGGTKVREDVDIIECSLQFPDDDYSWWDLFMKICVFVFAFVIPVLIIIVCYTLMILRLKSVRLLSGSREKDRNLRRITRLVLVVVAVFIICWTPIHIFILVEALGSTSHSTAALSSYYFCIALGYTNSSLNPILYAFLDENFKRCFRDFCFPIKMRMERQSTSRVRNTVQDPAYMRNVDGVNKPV
# Sequence of Adenosine receptor A1 (Bos taurus) (P28190 whole entry, looked up): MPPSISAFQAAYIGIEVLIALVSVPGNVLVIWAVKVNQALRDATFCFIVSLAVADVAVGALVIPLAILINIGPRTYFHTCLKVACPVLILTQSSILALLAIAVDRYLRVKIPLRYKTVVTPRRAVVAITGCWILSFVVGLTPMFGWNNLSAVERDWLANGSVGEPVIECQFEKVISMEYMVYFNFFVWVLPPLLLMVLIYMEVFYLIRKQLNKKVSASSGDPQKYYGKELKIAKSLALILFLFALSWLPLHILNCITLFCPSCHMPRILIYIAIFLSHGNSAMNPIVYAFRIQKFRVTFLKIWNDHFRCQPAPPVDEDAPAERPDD
# Sequence of human Adrenergic, Beta 1 Receptor (Adrb1), ADRB1 (gene 153) (P08588 whole entry, looked up): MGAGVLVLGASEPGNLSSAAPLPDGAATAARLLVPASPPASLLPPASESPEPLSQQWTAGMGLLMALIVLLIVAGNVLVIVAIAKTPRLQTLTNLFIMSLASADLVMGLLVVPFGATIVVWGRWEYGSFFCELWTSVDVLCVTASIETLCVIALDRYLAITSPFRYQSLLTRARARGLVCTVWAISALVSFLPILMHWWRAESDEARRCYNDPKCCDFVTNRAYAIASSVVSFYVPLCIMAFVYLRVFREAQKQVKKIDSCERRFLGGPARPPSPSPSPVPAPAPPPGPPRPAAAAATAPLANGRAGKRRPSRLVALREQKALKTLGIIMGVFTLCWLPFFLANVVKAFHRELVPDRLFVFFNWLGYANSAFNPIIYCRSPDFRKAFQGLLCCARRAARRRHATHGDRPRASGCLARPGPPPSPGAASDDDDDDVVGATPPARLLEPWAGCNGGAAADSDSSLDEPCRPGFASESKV
# Sequence of guinea pig Leukotriene D4 Receptor (LTD4), CYSLTR1 (gene 100135514) (Q2NNR5 whole entry, looked up): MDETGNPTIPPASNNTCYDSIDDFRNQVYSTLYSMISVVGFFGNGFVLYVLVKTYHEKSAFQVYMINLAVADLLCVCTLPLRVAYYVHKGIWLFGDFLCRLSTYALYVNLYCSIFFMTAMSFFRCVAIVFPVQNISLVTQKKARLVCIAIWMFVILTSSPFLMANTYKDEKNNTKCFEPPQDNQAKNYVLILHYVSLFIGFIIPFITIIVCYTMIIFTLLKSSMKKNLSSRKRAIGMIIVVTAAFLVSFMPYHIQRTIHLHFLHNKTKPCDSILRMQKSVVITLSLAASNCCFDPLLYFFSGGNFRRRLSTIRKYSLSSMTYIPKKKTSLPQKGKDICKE
# Sequence of human Adrenergic, Alpha 2c Receptor (Adra2C), ADRA2C (gene 152) (P18825 whole entry, looked up): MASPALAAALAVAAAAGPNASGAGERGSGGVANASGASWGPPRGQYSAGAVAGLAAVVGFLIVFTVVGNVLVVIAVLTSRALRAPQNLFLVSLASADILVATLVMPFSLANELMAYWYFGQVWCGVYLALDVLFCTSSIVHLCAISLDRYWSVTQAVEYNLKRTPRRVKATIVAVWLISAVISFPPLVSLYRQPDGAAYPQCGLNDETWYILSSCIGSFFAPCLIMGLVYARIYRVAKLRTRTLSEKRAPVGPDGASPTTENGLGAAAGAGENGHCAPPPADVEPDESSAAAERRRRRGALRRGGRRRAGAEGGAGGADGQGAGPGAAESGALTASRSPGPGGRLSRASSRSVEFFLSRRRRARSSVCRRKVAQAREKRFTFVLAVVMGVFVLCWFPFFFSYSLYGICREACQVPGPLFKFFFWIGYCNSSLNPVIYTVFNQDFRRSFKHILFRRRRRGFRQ
# Sequence of bovine Dopamine Receptor (DR), Non-selective Binding, DRD1 (gene 281125) (Q95136 whole entry, looked up): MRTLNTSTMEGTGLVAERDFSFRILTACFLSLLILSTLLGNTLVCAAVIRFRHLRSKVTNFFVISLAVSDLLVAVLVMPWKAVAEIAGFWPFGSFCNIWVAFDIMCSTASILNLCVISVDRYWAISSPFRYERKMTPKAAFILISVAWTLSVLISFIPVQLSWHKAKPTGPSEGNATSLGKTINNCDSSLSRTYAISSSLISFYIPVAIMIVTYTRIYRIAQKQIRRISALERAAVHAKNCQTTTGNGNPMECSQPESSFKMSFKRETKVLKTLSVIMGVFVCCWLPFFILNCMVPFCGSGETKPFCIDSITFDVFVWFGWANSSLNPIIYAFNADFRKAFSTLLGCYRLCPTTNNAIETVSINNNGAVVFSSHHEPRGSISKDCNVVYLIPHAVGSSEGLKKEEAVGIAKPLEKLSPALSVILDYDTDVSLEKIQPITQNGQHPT
# Sequence of rat Monoamine Oxidase, MAO-B, Peripheral (MAOBP), Maob (gene 25750) (P19643 whole entry, looked up): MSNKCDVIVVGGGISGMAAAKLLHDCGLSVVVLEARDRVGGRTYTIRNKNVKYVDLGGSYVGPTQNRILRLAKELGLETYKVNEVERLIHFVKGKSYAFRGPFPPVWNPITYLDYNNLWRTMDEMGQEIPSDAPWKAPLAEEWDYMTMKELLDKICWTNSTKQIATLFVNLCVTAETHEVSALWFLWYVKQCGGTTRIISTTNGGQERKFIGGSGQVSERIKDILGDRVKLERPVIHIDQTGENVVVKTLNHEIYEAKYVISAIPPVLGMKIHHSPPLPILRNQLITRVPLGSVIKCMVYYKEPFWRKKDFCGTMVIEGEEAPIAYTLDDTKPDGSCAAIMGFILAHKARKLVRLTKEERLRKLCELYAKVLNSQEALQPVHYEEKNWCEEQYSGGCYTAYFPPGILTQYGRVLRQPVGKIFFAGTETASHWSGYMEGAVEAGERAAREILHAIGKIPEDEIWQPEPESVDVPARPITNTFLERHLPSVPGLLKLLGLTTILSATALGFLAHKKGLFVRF
smiles,measurement,setting,value
COC(=O)C=C(C)OP(=O)(OC)OC,outcome,[1],inactive
CCCCC(CC)COC(=O)c1ccccc1C(=O)OCC(CC)CCCC (centres undefined),outcome,[2],inactive
COc1nc(NC(C)C)nc(NC(C)C)n1,AC50,[3],25 µM (active)
same,AC50,[2],8.99 µM (active)
same,AC50,[4],9.33 µM (active)
CCNc1nc(Cl)nc(NC(C)C)n1,AC50,[3],8.64 µM (active)
same,outcome,[5],inactive
same,AC50,[2],5.9 µM (active)
same,AC50,[4],4.96 µM (active) and 6.26 µM (active)
same,outcome,[4],inactive
CO/C=C(/C(=O)OC)c1ccccc1Oc1cc(Oc2ccccc2C#N)ncn1,AC50,[3],19.1 µM (active) and 7.23 µM (active)
same,outcome,[6],inactive
same,AC50,[7],12.3 µM (active) [middle of 4 runs]
same,AC50,[2],6.85 µM (active) [middle of 4 runs]
same,AC50,[8],5.24 µM (active)
same,outcome,[9],inactive
CCCCOC(=O)c1ccccc1C(=O)OCCCC,outcome,[10],inactive
COC(=O)N(OC)c1ccccc1COc1ccn(-c2ccc(Cl)cc2)n1,AC50,[2],5.54 µM (active)
same,AC50,[8],0.944 µM (active)
CS/C(C)=N/OC(=O)N(C)SN(C)C(=O)O/N=C(\C)SC,AC50,[7],25 µM (active)
O=C(Nc1ccccc1)Nc1ccnc(Cl)c1,AC50,[8],14.1 µM (active)
same,AC50,[11],11.6 µM (active)
same,AC50,[12],11.2 µM (active)
same,outcome,[13],inactive
CCON=C(CC)C1=C(O)CC(c2c(C)cc(C)cc2C)CC1=O (centres undefined),AC50,[14],4.89 µM (active)
same,AC50,[11],4.3 µM (active)
CCOC(=O)CC(SP(=S)(OC)OC)C(=O)OCC (centres undefined),AC50,[3],9.48 µM (active)
same,AC50,[7],15.2 µM (active)
same,AC50,[2],4.74 µM (active)
same,AC50,[4],5.74 µM (active)
CCOc1cc(Oc2ccc(C(F)(F)F)cc2Cl)ccc1[N+](=O)[O-],outcome,[14],inactive
N#CC(CCc1ccc(Cl)cc1)(Cn1cncn1)c1ccccc1 (centres undefined),outcome,[15],inactive
same,outcome,[11],inactive
COc1ccc(C(c2ccc(OC)cc2)C(Cl)(Cl)Cl)cc1,AC50,[2],6.77 µM (active)
same,outcome,[9],inactive
same,outcome,[12],inactive
same,outcome,[16],inactive
Fc1ccc(Oc2ccnc3cc(Cl)cc(Cl)c23)cc1,outcome,[17],inactive
same,outcome,[11],inactive
